Assay outcomes from PubChem.
The full list was thinned out, with hits kept by preference.
ROC1-CUL1 inh = inhibitors of human ROC1-CUL1 ubiquitin ligase activity; E3 ubiquitin-protein ligase RBX1 (Homo sapiens) + Cullin-1 (Homo sapiens), P62877+Q13616; in vitro K48 di-Ub FRET, acceptor:donor ratio, 45 min; inhibition, % at 10 µM; actives 0.6% (n = 140,000); AID 1347404, 2020; in the data active = inhibition above about 25%
Active calls of the source: *.

SMILES	ROC1-CUL1 inh
O=C1NC(=S)N=C1Cc1ccc(OCc2cccc(C(=O)O)c2)cc1	25.7*
CCc1ccc(NC(=O)CSc2ccc(-c3ccccn3)nn2)cc1	10.5
O=C(Nc1nnc(SCC(=O)N2CCN(c3ccc(Cl)cc3)CC2)s1)c1ccccc1Cl	5.3
c1ccc2c(c1)c(N1CCOCC1)nn1nnnc21	3.6
COc1ccc(-n2c(=O)c3sc4ccccc4c3n(CC(=O)NCc3ccccc3)c2=O)cc1	-7.6
CCC(=O)NNc1cc(N2CCCC2)nc(N2CCCC2)n1	74.5*
COc1ccc(CCN2C(=O)N(c3ccc(C)cc3)C(=O)C2CC(=O)Nc2ccc(OC)cc2)cc1 (stereo not given)	-5.3
CC1(C)OC(=O)C(=Cc2ccc(Nc3cc(C(F)(F)F)cc(C(F)(F)F)c3)o2)C(=O)O1	87.9*
O=C(Cc1cccs1)Nc1ccccc1O	-6.1
COc1cc(Cl)cc(C=C2C(=O)N(C)C(=O)N(C)C2=O)c1O	-10.1
Cc1cc(O)ccc1NC(=O)COc1cccc2ccccc12	2.8
O=C(CNC(=O)c1ccc(F)cc1)OCc1cc(=O)n2nc(C3CCCCC3)sc2n1	-4.4
O=C1N=C(Cc2ccc(-c3ccc(Cl)c(Cl)c3)o2)C(=O)N1Cc1ccccc1	-7.7
CC(=O)c1sc(N2C(=O)C(=O)C(C(=O)c3cc4ccccc4o3)C2c2ccc(F)cc2)nc1C (stereo not given)	-0.7
CCOC(=O)c1sc(N=Nc2c(O)ccc3ccccc23)c(C(=O)OCC)c1C	-1.0
O=C1CSC2=NC3=C(CCC/C3=C\c3ccc(Br)cc3)C(c3ccc(Br)cc3)N12 (stereo not given)	11.1
CC(C)(C)c1ccc(C(=O)Nc2ccc(F)cc2)cc1Br	5.3
COc1ccc(Nc2cc(C)c3cc(NC(=O)c4ccccc4Cl)ccc3n2)cc1	-2.5
O=C(/C=C/c1cccnc1)c1ccc2c(c1)OCCO2	71.3*
C=CCn1c(Sc2nc3c(C(=O)OCC)nnn3c3ccccc23)nnc1-c1ccccc1	4.7
CCOC(=O)C1(CCc2ccccc2)CCN(C(=O)c2cc[n+]([O-])cc2)CC1	-7.3
CCOc1cc(/C=C2\C(=O)NC(=O)N(c3ccc(Cl)cc3)C2=O)cc(Br)c1O	3.7
O=C(O)Cc1ccccc1Sc1cccc(C(F)(F)F)c1	-1.4
COc1ccc(C(=O)Oc2ccc(/C=c3/sc4n(c3=O)C(c3ccccc3Cl)C3=C(N=4)c4ccccc4CC3)cc2)cc1 (stereo not given)	-8.8
COc1ccc(NC(=O)N=C2CN(CC(C)C)C(=O)c3ccccc32)c(OC)c1	-7.0
SMILES	ROC1-CUL1 inh
COc1cc(/C=C2\C(=O)NN(c3ccccc3)C2=O)cc(Cl)c1OCCCOc1ccc(Cl)cc1	11.8
COc1cc(OC)cc(C(=O)Nc2cc3c(cc2N2CCCC2)n(C)c(=O)c(=O)n3C)c1	-8.2
O=C(Cc1c(F)cccc1Cl)N1CCC(Cc2ccccc2)CC1	0.0
O=C1C(Cl)=CC(=NS(=O)(=O)c2cccs2)c2ccccc21	41.4*
CCCCn1c(SCc2ccccc2)nc2sc3c(c2c1=O)CCCC3	6.1
CC(C)(C)c1ccc(C2Nc3cccc4cccc(c34)N2)cc1	-7.4
COc1ccc(C2C(C(=O)c3ccccc3)C(=O)C(=O)N2CO)cc1 (stereo not given)	-0.5
COc1ccc(CNC(=O)N=C2CN(CC(C)C)C(=O)c3ccccc32)c(OC)c1	28.1*
CN(C)c1ccccc1/C=C1\Oc2ccccc2C1=O	27.1*
O=C(Nc1sc2c(c1C(=O)Nc1ccccc1)CCCCC2)c1ccccc1Br	0.4
Cc1ccc(C)c(OCC(=O)NCCCNC(=O)COc2cc(C)ccc2C)c1	1.7
CN(C)c1cc(N/N=C/c2ccc(OCc3ccc(F)cc3)cc2)nc(N(C)C)n1	-5.1
O=C1NN(c2ccc(Cl)cc2)C(=O)/C1=C/c1ccc(Br)cc1	53.4*
CN1CCN(C(CNC(=O)c2ccccc2)c2ccc3c(c2)OCO3)CC1 (stereo not given)	-7.1
CCCCC(=O)Nc1cccc(-c2nnc(-c3ccc(C)cc3)o2)c1	3.5
Cc1ccc(NC(=O)CCc2c(C)nn(-c3ccc(N4CCOCC4)nn3)c2C)cc1F	6.9
Cc1cc(C(=O)O)ccc1-c1ccc(/C=C2\SC(=O)N(CC(=O)N3CCCC3)C2=O)o1	10.4
CCOC(=O)c1nnn2c3ccccc3c(=O)n(CC(=O)c3ccc(Cl)cc3)c12	5.7
Cc1nnc(Cl)c2ccccc12	-2.8
O=C1NC(=S)N=C1Cc1ccc(-c2cc(C(=O)O)ccc2Cl)o1	10.3
O=C(CC(c1ccccc1)c1ccccc1F)N1CCC(N2CCOCC2)CC1 (stereo not given)	-3.4
CC1=NN(c2nc(-c3ccccc3)cs2)C(=O)C1N=Nc1c(C)cc(C)cc1C (stereo not given)	3.1
Brc1cc(-c2ccncn2)cs1	-3.3
O=C(NCc1ccc(Cl)cc1)C1CCCN(c2nc3ccccc3n3cccc23)C1 (stereo not given)	1.7
O=[N+]([O-])c1cccc(S(=O)(=O)n2nnc3ccccc32)c1	-1.1
SMILES	ROC1-CUL1 inh
CCOc1ccc(S(=O)(=O)Nc2ccc(S(=O)(=O)Nc3cccc4ccccc34)cc2)cc1	3.4
CCc1ccccc1NC(=O)CN(Cc1ccccc1)S(=O)(=O)c1ccc(Br)cc1	5.6
CN1C2C=C3C(C#N)C(=N)C(C#N)(C#N)C(c4ccc(Br)cc4)C3C1CC2 (stereo not given)	-7.3
Cc1cc(C=C2C(=O)NC(=S)NC2=O)c(C)n1-c1sc2c(c1C(=O)Nc1ccccc1)CCCC2	-1.6
COCC1CCN(C(=O)c2cc(COc3cc(C)ccc3C)on2)CC1	2.3
O=C(Oc1ccc2ccc(OC(=O)c3ccc(F)cc3)cc2c1)c1ccc(F)cc1	-2.7
CC(=O)N=C1C(=O)c2ccccc2C(=O)C1N1CCN(c2ccc(F)cc2)CC1 (stereo not given)	14.1
CCC(=O)N1CCc2cc(S(=O)(=O)NC(CC(C)C)C(=O)NCCc3ccccc3)ccc21 (stereo not given)	-0.4
Cc1cc(C)n(Cc2cccc(C(=O)NCCc3cc(=O)[nH]cn3)c2)n1	13.4
Cc1nn(CCC(=O)N2CCN(c3ccccc3F)CC2)c(C)c1S(=O)(=O)N1CCCC1	-2.8
CC(=C/c1ccccc1)/C=C1\SC(=S)N(C(C(=O)O)c2ccccc2)C1=O (stereo not given)	104.6*
CC(NC(=O)c1cc([N+](=O)[O-])cc2c1-c1c(cc([N+](=O)[O-])cc1[N+](=O)[O-])C2=C(C#N)C#N)c1ccccc1 (stereo not given)	39.2*
C/C(=N\N1CCN(C2c3ccccc3-c3ccccc32)CC1)c1ccc(F)cc1	1.1
COc1nccnc1N1CCc2[nH]nc(CC3CCCCC3)c2C1	-1.1
O=C(Nc1ccc2c(c1)OCO2)c1ccccc1NC(=O)C1CCCCC1C(=O)O (stereo not given)	2.1
Cc1ccc(NC(=O)CN2C(=O)S/C(=C\c3ccc(-c4cc(C(=O)O)ccc4Cl)o3)C2=O)cc1C	7.7
O=C(NNC(=O)c1cc2cc(Br)ccc2oc1=O)c1ccc(O)cc1O	43.9*
O=C(Cn1ncc2c3ccccc3n(Cc3ccc(Cl)cc3)c2c1=O)N1CCCCCC1	-1.8
CN(Cc1ccc(-n2cccn2)cc1)C(=O)c1cn(C2CC2)cc(C(=O)NC2CCCCC2)c1=O	-0.8
Cc1ccc(/C=C\c2ccc3ccccc3c2)cc1	-5.9
CC1=NN(c2ccc(Cl)c(C(=O)O)c2)C(=O)/C1=C\c1cnn(-c2ccc(C)c(C)c2)c1	99.5*
CCC(CC)C(=O)N1c2ccccc2C(C)(c2ccccc2)CC1(C)C (stereo not given)	27.8*
CC1(C)OC2OC(C(O)CO)C(OC(=O)c3ccccc3)C2O1 (stereo not given)	-1.4
O=C1NN(c2ccc(Br)cc2)C(=O)/C1=C\c1ccc2c(c1)OCO2	7.9
CCOC(=O)C1=C(C)N=c2s/c(=C/c3cc(I)c(OC)c(OC)c3)c(=O)n2C1c1ccc(N(C)C)cc1 (stereo not given)	8.2
CCOc1ccccc1C(c1c(C)[nH]n(-c2ccccc2)c1=O)c1c(C)[nH]n(-c2ccccc2)c1=O	45.6*
O=c1/c(=C\c2cc3c(cc2[N+](=O)[O-])OCO3)sc2n1C(c1cccs1)C1=C(N=2)c2ccccc2CC1 (stereo not given)	-7.2
O=S(=O)(c1ccccc1)N1CCc2cc(Br)ccc21	7.6
